Assay results published in PubChem BioAssay (EPA / NIEHS).
Where “and” joins values, the source holds several entries; their conditions need not be identical. Equal values may be shown once. Some structures have more than one record in an assay (separate samples or runs), and their calls can disagree. Calls of active or inactive are those of the source. The calls were made as follows: active = hit-call score of the fitted dose curve at least 0.9, where 1 is the maximum; inactive = score below 0.9.

Assays:
[1] = read-out: Tissue plasminogen activator (tPA), PLAT (gene 5327); test: BSK_BF4T_tPA: BioMAP Diversity Plus: BF4T Assay for Tissue plasminogen activator (tPA) Biomarker Activity (AID 2284272); settings: primary human bronchial epithelial cells with fibroblasts
Summary of the method: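 tPA level quantified by ELISA at 24 h post-treatment in bronchial epithelial/dermal fibroblast co-cultures, gain of signal scored against DMSO baseline. Parallel cultures stained with 0.1% SRB (560 nm) to flag overt cytotoxicity.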

[2] = read-out: Plasminogen Activator Inhibitor-1 (PAI1), SERPINE1 (gene 5054); test: BSK_BF4T_PAI1: BioMAP Diversity Plus: BF4T Assay for Plasminogen Activator Inhibitor-1 (PAI1) Biomarker Activity (AID 2284273); settings: primary human bronchial epithelial cells with fibroblasts
Summary of the method: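 PAI-1 levels quantified by ELISA 24 h post-dosing in bronchial epithelial cell plus dermal fibroblast cultures. Signal gain referenced to DMSO baseline. Sulforhodamine B total-protein staining of parallel wells checked cytotoxicity.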

[3] = BSK_BF4T_SRB: Viability Assessment in the BioMAP Diversity Plus: BF4T Assay (AID 2284274); settings: primary human bronchial epithelial cells with fibroblasts
Summary of the method: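 Cytotoxicity measured as total protein: cells fixed with 10% TCA, stained with 0.1% SRB, read at 560 nm. Bronchial epithelial/dermal fibroblast co-culture, 24 h after dosing, with positive-direction fitting relative to DMSO.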

[4] = read-out: urokinase Plasminogen Activator (uPA), PLAU (gene 5328); test: BSK_BF4T_uPA: BioMAP Diversity Plus: BF4T Assay for urokinase Plasminogen Activator (uPA) Biomarker Activity (AID 2284275); settings: primary human bronchial epithelial cells with fibroblasts
Summary of the method: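 uPA levels measured by ELISA at 24 hours in BF4T cultures (bronchial epithelial cells plus dermal fibroblasts) and compared with DMSO; cytotoxicity tracked in parallel cultures by sulforhodamine B staining.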

[5] = read-out: Matrix Metallopeptidase 9 (MMP9), MMP9 (gene 4318); test: BSK_BF4T_MMP9: BioMAP Diversity Plus: BF4T Assay for Matrix Metallopeptidase 9 (MMP9) Biomarker Activity (AID 2284276); settings: primary human bronchial epithelial cells with fibroblasts
Summary of the method: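 MMP-9 levels were measured by ELISA after 24 h exposure of bronchial epithelial cell/dermal fibroblast co-cultures, with DMSO as baseline. Parallel cultures were stained with 0.1% SRB after TCA fixation, read at 560 nm, to flag overt cytotoxicity.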

[6] = read-out: Interleukin-8 (IL8), CXCL8 (gene 3576); test: BSK_IMphg_IL8: BioMAP Diversity Plus: IMphg Assay for Interleukin-8 (IL8) Biomarker Activity (AID 2284277); settings: primary human endothelial cells with macrophages
Summary of the method: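 IL-8 levels were measured by ELISA 24 h after dosing in primary human venular endothelial cell–macrophage cultures, referenced to DMSO; parallel SRB staining monitored overt cytotoxicity.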

[7] = read-out: Intercellular Adhesion Molecule 1 (ICAM1), ICAM1 (gene 3383); test: BSK_BE3C_ICAM1: BioMAP Diversity Plus: BE3C Assay for Intercellular Adhesion Molecule 1 (ICAM1) Biomarker Activity (AID 2284278); settings: primary human bronchial epithelial cells;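 as to outcome: cell-surface ICAM-1 protein level quantified by ELISA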
Summary of the method: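 ELISA read-out of ICAM-1 on human lung bronchial epithelial primary cells, 24 h post-dosing; positive-direction curve fit, DMSO = baseline. SRB total-protein staining of parallel cultures flagged overt cytotoxicity.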

[8] = read-out: Interferon-inducible T-cell alpha chemoattractant (ITAC), CXCL11 (gene 6373); test: BSK_BE3C_ITAC: BioMAP Diversity Plus: BE3C Assay for Interferon-inducible T-cell alpha chemoattractant (ITAC) Biomarker Activity (AID 2284279); settings: primary human bronchial epithelial cells
Summary of the method: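 Steps: dose human bronchial epithelial cells with chemical; incubate 24 h; measure I-TAC by ELISA; fit endpoint in positive direction against DMSO control. Cytotoxicity was checked in parallel cultures by SRB staining at harvest.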

[9] = read-out: Interleukin-8 (IL8), CXCL8 (gene 3576); test: BSK_BE3C_IL8: BioMAP Diversity Plus: BE3C Assay for Interleukin-8 (IL8) Biomarker Activity (AID 2284280); settings: primary human bronchial epithelial cells
Protocol: BSK_BE3C is a cell-based, multiplexed-readout assay that uses bronchial epithelial cell, a human lung primary cell, with measurements taken at 24 hours after chemical dosing in a 96-well plate.BSK_BE3C_IL8 is an assay component measured in the BSK_BE3C assay. It measures IL-8 antibody related to regulation of gene expression using ELISA technology.Data from the assay component BSK_BE3C_IL8 was analyzed at the endpoint, BSK_BE3C_IL8, in the positive analysis fitting direction relative to DMSO as the negative control and baseline of activity. Using a type of binding reporter, gain or loss-of-signal activity can be used to understand protein changes. To generalize the intended target to other relatable targets, this assay endpoint is annotated to the 'cytokine' intended target family, where the subfamily is 'interleukins'.
The levels of cell surface (or secreted, indicated by the prefix "s") biomarker endpoints were measured by ELISA. Overt cytotoxicity to cells in confluent adherent cultures (all systems other than the BT system) was assessed by measuring total protein levels using sulforhodamine B (SRB) staining in parallel cultures at the time of biomarker measurements, indicated as SRB endpoints. For proliferation assays for adherent cell types, individual cell types are cultured at sub-confluence and relative cell numbers quantified by SRB staining at time points optimized for each system (48 h: 3C and CASM3C systems; 72 h: BT and HDF3CGF systems; 96 h: SAg system). SRB was performed by staining cells with 0.1% SRB after fixation with 10% TCA and reading wells at 560 nm.Viability and proliferation of PBMC (T cells) was quantified by Alamar Blue reduction for the SAg and BT systems. […] Then, Alamar Blue (20 uL/well) (Invitrogen, Cat DAL1100) was added for 6 h, and the plates were read with a fluorescence microplate reader at 546/580 nm (excitation/emission). […] Plates were read after 6 h.

[10] = read-out: Epidermal growth factor receptor (EGFR), EGFR (gene 1956); test: BSK_BE3C_EGFR: BioMAP Diversity Plus: BE3C Assay for Epidermal growth factor receptor (EGFR) Biomarker Activity (AID 2284281); settings: primary human bronchial epithelial cells
Summary of the method: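 Measured 24 h after dosing in primary human bronchial epithelial cultures, EGFR was read by ELISA; gain of signal over DMSO control defined activity.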

Row | SMILES | outcome [1] | outcome [2] | outcome [3] | outcome [4] | AC50 [5] | outcome [5] | outcome [6] | AC50 [7] | outcome [7] | AC50 [8] | AC50 [9] | outcome [9] | AC50 [10] | outcome [10] | AC50 [1] | AC50 [6] | outcome [8]
1 | O=S(=O)(O)C(F)(F)C(F)(F)C(F)(F)C(F)(F)C(F)(F)C(F)(F)C(F)(F)C(F)(F)F | inactive | inactive | inactive | inactive | 17.1 µM (active) | inactive | inactive | 49.3 µM (active) and 53.4 µM (active) | inactive | 40.8 µM (active) [middle of 4 runs] | 30 µM (active) and 7.03 µM (active) and 2.79 µM (active) | inactive | 16.5 µM (active) and 11.6 µM (active) and 13.2 µM (active) | inactive |  |  | 
2 | O=C(O)C(F)(F)C(F)(F)C(F)(F)C(F)(F)C(F)(F)C(F)(F)C(F)(F)F | inactive | inactive | inactive | inactive |  | inactive | inactive |  | inactive |  |  | inactive |  | inactive | 30 µM (active) and 1.85 µM (active) | 20.5 µM (active) and 20.3 µM (active) and 25.2 µM (active) | inactive
